HepG2 tox: qHTS for Inhibitors of TGF-b: Cytotox Counterscreen; 0.76% of 410,000 active; HepG2 CAGA-GFP viability, ATP luminescence, 18 h; Potency, µM (series often up to 46.1 µM), for inactives: top-dose activity change, negative = cytotoxicity, hits mostly cytotoxic; AID 588856, 2011
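CellTiter-Glo luminescence gave cytotoxicity after 18 hours at 37 degrees C. The cells were HepG2 CAGA-GFP in 1% FBS DMEM, stimulated with 500 pg/mL TGF-beta after compound addition. %Activity was normalised to no-cell wells (complete cell-killing) and DMSO (no toxicity), and curves were fitted and classified.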
DT40 TDP1 no CPT: qHTS for Inhibitors of human tyrosyl-DNA phosphodiesterase 1 (TDP1): qHTS in cells in absence of CPT; DT40 Tdp1-/- hTDP1 cells, no CPT, ATP luminescence, 48 h; Potency, µM (highest dose often 46.2 µM), for inactives: top-dose activity change, negative = growth inhibition, usual class: inhibitors; 15% of 420,000 active; further: on the % scale 0 is the no-effect control and ±100 the full control effect; nearly all actives have a fitted effect of over 55% in size
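No-CPT arm: Tdp1-/-;hTDP1 DT40 cells (400/well) plus compounds, incubated ≥48 hr at 37 °C. Readout CellTiter-Glo luminescence.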
DT40 TDP1 CPT: qHTS for Inhibitors of human tyrosyl-DNA phosphodiesterase 1 (TDP1): qHTS in cells in presence of CPT. chicken DT40 Tdp1-/-;hTDP1 cells + 20 nM CPT, ATP luminescence, 48 h. Potency, µM (top dose mostly 46.2 µM), for the others: top-dose activity change, negative = growth inhibition, most hits filed as inhibitors. 12% of 420,000 active. AID 686979, 2013; further: on the % scale 0 is the no-effect control and ±100 the full control effect; nearly all actives have a fitted effect of over 55% in size
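Chicken DT40 Tdp1-/- cells complemented with human TDP1, 400 cells/well, exposed to compounds plus 20 nM camptothecin for at least 48 h at 37 C; viability read as ATP content by CellTiter-Glo luminescence.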
TGFb inhibitor: qHTS for Inhibitors of TGF-b; HepG2 CAGA-GFP TGF-b/SMAD3 reporter, GFP fluorescence, 18 h; TGF-beta stimulated, 500 pg/mL final; Potency, µM (highest dose often 46.1 µM), without a hit: at the top dose activity, negative = inhibition, most hits filed as inhibitors; 1.2% of 410,000 active; AID 588855, 2011; further: on the % scale 0 is the no-effect control and ±100 the full control effect; nearly all actives have a fitted effect of over 65% in size
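Using HEPG2 CAGA-GFP reporter cells at 1000 cells/well, we pinned test compounds, stimulated with recombinant TGF-beta (500 pg/mL final) and measured total well GFP after 18 h.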
ATXN2 expr inh: Primary qHTS for Inhibitors of ATXN expression; Potency, µM (highest dose often 57 µM), inactives show top-dose activity change, negative = inhibition, hits mostly inhibitors; HEK-293 ATXN2-luciferase reporter, luminescence, 24 h; 0.72% of 360,000 active; further: on the % scale 0 is the no-effect control and ±100 the full control effect; nearly all actives have a fitted effect of over 55% in size
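ATXN2-luciferase reporter cells (luciferase flanked by upstream and downstream ATXN2 gene portions) were treated 24 h at 37 °C with compounds at up to 57 uM. SteadyGlo luminescence gave expression; GF-AFC fluorescence gave viability.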
ATXN viability: Viability Counterscreen for Primary qHTS for Inhibitors of ATXN expression. Potency, µM (titrated, usually from 56.7 µM), most hits filed as cytotoxic. S2 cells (HEK-293 line with an ATXN2-luciferase reporter) viability, CellTiter-Fluor protease fluorescence, 24 h. 0.49% of 400,000 active; further: nearly all actives have a fitted effect of over 40% in size
Starred values were filed as active, the others as inactive; i = inactive; ? = inconclusive; . = no result given; [ ] = remark or other dose. This is a sample that favours compounds with a hit; in the whole collection about 17% have one here. The call rests on the fitted dose curve; in most records, active means well fitted curve in the direction sought with a large enough effect; inconclusive means small, poorly fitted or top-dose-only effect, or another doubt; inactive means no such curve, though single readings can be large; an effect the other way counts as inactive or inconclusive. Potency means the concentration at half of the fitted maximal effect.

SMILES | HepG2 tox | DT40 TDP1 no CPT | DT40 TDP1 CPT | TGFb inhibitor | ATXN2 expr inh | ATXN viability
COc1ccc(OCC(=O)N2CCN(S(=O)(=O)c3ccccc3[N+](=O)[O-])CC2)cc1 | 2% | -10% | -5% | -4% | 0% | i
CCC(C)Nc1nc(-c2c[nH]c3ccccc23)cs1 (stereo not given) | -59% | ? | -28% | 13µM* | -11% | ?
C/C(=N/NC(=O)c1ccco1)c1cccc(NC(=O)c2ccc(C)o2)c1 | -11% | -7% | -12% | -20% | 20% | i
C=CCn1c(Sc2ncc([N+](=O)[O-])s2)n[nH]c1=O | -105% | 0.92µM* | 0.41µM* | 3.5µM* | ? | 30µM*
O=C(CCN1C(=O)c2ccccc2C1=O)N1CCN(C2c3ccccc3-c3ccccc32)CC1 | 7% | -6% | -15% | -11% | -10% | i
COC(=O)C1=CN(Cc2ccc(OC)cc2)C=C(C(=O)OC)C1c1ccsc1 | -12% | ? | 21µM* | ? | -5% | i
COc1ccc(OC)c(NC(=O)Cn2cc(C(=O)c3ccco3)c3ccccc32)c1 | -25% | 16µM* | ? | -2% | 0% | i
O=C(CSc1nnnn1-c1ccc(F)cc1)Nc1ccc(N2CCOCC2)c(Cl)c1 | -44% | ? | 15µM* | 19% | -22% | i
O=C1C2CCCN2C(=O)N1CCCCN1CCN(c2ccc(F)cc2)CC1 (stereo not given) | 8% | -8% | -10% | ? | 1% | ?
Cc1nn(CC(=O)NC2(C)CCS(=O)(=O)C2)c(C)c1S(=O)(=O)N(C)C (stereo not given) | 5% | 4% | 5% | 2% | -4% | i
CC1CCN(C(=O)C2CCN(C(=O)c3cc4sccc4n3Cc3ccc(F)cc3)CC2)CC1 | -35% | 18µM* | 21µM* | ? | ? | ?
COc1ccc2nc(Cl)c(C=O)c(N3CCOCC3)c2c1 | -16% | 15µM* | ? | 0% | . | i
COc1cc(C(O)c2nc(-c3ccc(F)cc3OC)cs2)ccc1F (stereo not given) | -30% | ? | ? | 1% | -13% | i
Cc1cc(C)n(CCCN2CCC(C(=O)Nc3cccc(-c4cccc(F)c4)c3)CC2)n1 | -106% | 18µM* | ? | ? | ? | ?
COc1ccc(-c2nc3scc(CCNS(=O)(=O)c4c(C)cc(C)cc4C)n3n2)cc1OC | 6% | 23µM* | 15µM* | 0% | . | .
CCOc1ccc(CCNC(=O)Cn2nc(CC)n3c(cc4sccc43)c2=O)cc1 | -10% | -2% | -2% | 0% | . | .
CS(=O)(=O)N(CC(=O)NC1CC2CCC1C2)c1ccc(Oc2ccccc2)cc1 (stereo not given) | -23% | ? | -11% | -15% | 16% | i
CCOC(=O)[C@]12CCCC=C1N(Cc1ccc(Cl)cc1Cl)C(=O)[C@H](CC(=O)N1CCSCC1)C2 | . | -25% | -3% | . | 7% | i
CCOc1ccc(-n2nc(CO)c(C(=O)NCc3cccc(OC)c3)n2)cc1 | -16% | ? | ? | -8% | . | .
COc1cccc(C2C(C(=O)Nc3ccc(Cl)cc3)=C(C)Nc3nc4ccccc4n32)c1 (stereo not given) | 8% | -4% | 21µM* | 2% | -2% | i
Cc1ccc(CN2CC(C(=O)OCc3ccccc3Cl)CC2=O)cc1 (stereo not given) | 0% | -13% | -20% | -2% | 3% | i
Cc1oc2ccc(O)c(CN3CCCC3)c2c1C(=O)Nc1ccc(C(C)C)cc1 | -76% | 23µM* | 23µM* | ? | ? | .
CCOc1cc(-c2noc(N)c2C#N)cc(OCC)c1OCC | -38% | ? | ? | -23% | -1% | ?
COc1ccc(CCNC(=O)COc2ccc(N(C)S(=O)(=O)c3ccc(Cl)cc3)cc2)cc1 | 1% | ? | 23µM* | -18% | ? | i
C[C@H](NC(=O)Nc1cccc(Br)c1)C(=O)O | -9% | 10% | ? | -3% | 5% | i
SMILES | HepG2 tox | DT40 TDP1 no CPT | DT40 TDP1 CPT | TGFb inhibitor | ATXN2 expr inh | ATXN viability
CCCCOCCCn1c(-c2ccco2)nc2nc3ccccc3nc21 | -9% | 21µM* | ? | 0% | 7% | i
CCOC(=O)C1CCCN(c2nc3ccccc3nc2C(C#N)C(=O)OCCOC)C1 (stereo not given) | -4% | 21µM* | ? | 6% | 42% | i
NS(=O)(=O)c1ccc(NS(=O)(=O)c2ccc(NC(=O)C3CC3)cc2)cc1 | 1% | 23% | -1% | -3% | -1% | i
COC(=O)c1ccccc1NC(=O)CN(c1ccc(Cl)cc1)S(=O)(=O)c1ccc(OC)cc1 | 3% | 9.2µM* | 21µM* | 0% | 13% | i
CC1=CC(C)C2(COC(c3ccc[n+](C)c3)OC2)C(C)C1 (stereo not given) | -1% | 3.7µM* | 5.8µM* | -1% | . | ?
Brc1ccc(CNc2cc3c(cc2Br)OCCO3)cc1 | -37% | ? | 5% | 9% | -33%[11.3 µM] | i
Cc1ccc2c(c1)N(C(=O)CCC(=O)N1CCC(C(N)=O)CC1)CC(C)O2 (stereo not given) | -11% | 5% | 26µM* | -4% | 6% | i
CCCCN(CCCC)Cc1cc2ccccc2c2c1COC2 | -15% | ? | 13µM* | -23% | 3% | i
COc1cc(/C=N/Nc2ccc(Cl)nn2)cc(OC)c1O | 3% | 11% | 12% | 2% | 4% | i
O=C(CCNC(=O)Cn1ccc2ccccc2c1=O)NCCCN1CCN(c2ccccc2F)CC1 | -11% | -10% | -24% | -1% | -15% | i
CCCCNC(=S)N1CCN(c2nc3ccccc3s2)CC1 | -24% | ? | ? | -9% | -25% | i
Cc1cc(C)nc(SCCn2c(N3CC(C)OC(C)C3)nc3c2c(=O)n(C)c(=O)n3C)n1 (stereo not given) | 10% | -1% | 13% | -21% | -18% | i
CCOC(=O)C(NCCc1ccccc1F)(NC(C)=O)C(F)(F)F (stereo not given) | -5% | -3% | -13% | 10% | 0% | i
CCCCCCCCN1C(=O)[C@H](CC(=O)N2CCN(C(=O)C3CC3)CC2)C[C@@]2(C(=O)OCC)CCCC=C12 | . | 23µM* | 23µM* | . | ? | 14µM*
